Measured values as given in PubChem BioAssay AID1259415 (National Center for Advancing Translational Sciences (NCATS), 2018).
The whole screen tested about 410,000 compounds, of which about 18,000 (4.4%) were called active. About 7% were inconclusive and are not listed. Only a selection was taken, and actives are over-represented in it overall. A number with no mark means an inactive call. No stated cut-off is given here; in the data, active means activity change below about -60%; inconclusive means no clear call, values can overlap the other calls; inactive means above about -39%.

Test: qHTS Assay for inhibitors of the human cytomegalovirus (HCMV)
Details: HFF cells, HCMV-luciferase reporter, 72 h; at 57.5 µM; hits give low values
Method in brief: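 Two-dose cell screen: HFF monolayers treated with compounds and infected with luciferase-expressing HCMV at 1 PFU/cell, 72 h at 37C, then lysed for luciferase measurement.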
On the % scale 0 is the no-effect control and ±100 the full control effect.

SMILES | activity change, negative = inhibition
Cc1ccc(-n2ncc3c(=O)n(Cc4cccc(C(F)(F)F)c4)cnc32)cc1C | 1.72%
O=C(Nc1c(-c2ccc(F)cc2)nc2ccccn12)c1cccc(F)c1 | -69.4% (active)
CC(=O)C(C)n1cnc2scc(-c3ccc(C)cc3)c2c1=O (stereo unspecified) | -61% (active)
Cc1ccccc1CCNC(=O)C1CCN(c2nc3ccccc3nc2C(F)(F)F)CC1 | -6.7%
COc1ccccc1CNS(=O)(=O)c1ccc2c(c1)NC(=O)CS2 | -16.2%
CCN(CC)CCNC(=O)CN1N=C(c2ccc(OC)cc2)CCC1=O | 29.3%
Clc1ccc2nc(-c3ccccc3)nc(C(Cl)Cl)c2c1 | -78.3% (active)
Cc1ccc(SCC(=O)Nc2ccc3oc(-c4ccccc4F)nc3c2)cc1 | 68.8%
COc1ccc(Cl)cc1NC(=O)CSc1nc(=O)[nH]c2c1CCCC2 | 31.1%
CCN1CCN(c2nc(Nc3cc(OC)ccc3OC)nc(Nc3cc(OC)ccc3OC)n2)CC1 | -64.4% (active)
O=C(OCCO)c1cc(Cl)c(C(=O)OCCO)cc1Cl | -29.4%
COC(=O)C1=C(C(=O)OC)[C@@H]2N(C)c3ccccc3[C@@]23C[C@@H](C(=O)OC)N(C(C)=O)C3=N1 | -27%
C/C(=N/NC(=O)c1ccn(C)n1)c1ccncc1 | 22.2%
CCOC(=O)c1cccc(NS(=O)(=O)c2cc(-c3cnc(C)o3)ccc2OC)c1 | -8.81%
COc1ccnc(Oc2ccccc2)n1 | 5%
O=C(NC1C2CC3CC(C2)CC1C3)c1ccc(N2CCNCC2)c([N+](=O)[O-])c1 (stereo unspecified) | 6.12%
COC(=O)C1=C(C)N(C(C)c2ccccc2)C(=O)/C1=C\c1ccco1 (stereo unspecified) | 29.2%
CC(C)CNc1ncnc2c1cnn2Cc1ccc(Cl)cc1 | -30.5%
Cc1ccc(C(NC(=O)C2CCN(CCOc3ccc(Cl)cc3Cl)CC2)c2ccccn2)cc1 (stereo unspecified) | 23.2%

SMILES | activity change, negative = inhibition
CC(Sc1cccc[n+]1[O-])C(=O)Nc1cccc(S(=O)(=O)N2CCOCC2)c1 (stereo unspecified) | 28.7%
CCOC(=O)c1cccc(NC(=O)c2ccc(F)cc2F)c1 | 17.1%
COc1ccc(C(F)(F)F)cc1NC(=O)c1sc2nc(-c3cccs3)ccc2c1N | 14.5%
CC(=O)c1ccc(NC(=O)C2CCN(S(=O)(=O)c3c(C)noc3/C=C/c3ccc(C)cc3)CC2)cc1 | 8.22%
Cc1ccc(NC(=O)COC(=O)C2CC2)cc1S(=O)(=O)N1CCOCC1 | -3.87%
CCOc1cc(NC(=O)c2ccccc2C(=O)O)c(OCC)cc1NC(=O)c1ccccc1F | -3.32%
Cc1nc(N2CCOCC2)c2c(C(=O)NCc3cccc(Cl)c3)c(C)oc2n1 | -10.3%
O=C(c1cccc(F)c1)N1CCN(c2ccc([N+](=O)[O-])c(N3CCCCC3)c2)CC1 | -60.2% (active)
O=C(CO/N=C/c1ccccc1O)NNC(=O)c1ccccc1Cl | 35%
O=C(Cn1cc(-c2nnnn2-c2ccc(Cl)cc2)c(=O)c2ccccc21)c1ccccc1 | -9.79%
CC(Nc1ccccc1)c1cccnc1 (stereo unspecified) | 4.97%
CN(C)c1cc[n+](Cc2ccccc2)cc1 | -86.3% (active)
COc1ccc(-c2nn3c(=O)cc(CN4CCN(C(=O)c5ccc(OC)c(OC)c5)CC4)nc3s2)cc1 | -5.09%
CCOc1ccc(CNC(=O)C2CCCN(c3nnc(C)c4c(C)n(-c5ccccc5)nc34)C2)cc1 (stereo unspecified) | -67.7% (active)
O=C(Nc1ccc2nc(SCCOc3ccccc3Cl)sc2c1)c1ccco1 | -70% (active)
CN(C)C1=NC[C@H](Cc2ccccc2)N1CCc1ccc(F)cc1 | -5.86%
O=C(/C=C/c1cccs1)c1cc(Cl)ccc1OC(=O)N1CCOCC1 | -92.8% (active)
Cc1ccc(NC(=O)COC(=O)CNC(=O)c2ccc(Cl)cc2Cl)cc1S(=O)(=O)N1CCOCC1 | -100% (active)
CCS(=O)(=O)N1CCc2cc(C(=O)NCc3ccc(C)cc3)ccc21 | -3.25%

SMILES | activity change, negative = inhibition
COc1ccc(NC(=O)CCCN2C(=O)CCn3nc(-c4cn(C)c5ccccc45)cc32)cc1OC | -28.9%
O=C(Cn1cnc2ccccc2c1=O)NNC(=O)c1ccccc1F | -0.88%
Cc1n[nH]c(=O)c2c(NC(=O)CSc3ccccc3F)oc(C)c12 | -30.8%
CCC[C@H]1[C@H](NCC2CCCCC2)CC[C@@]23CCCN2C(=O)CCC[C@@H]13 | -6.34%
Cc1nnsc1C(=O)N/N=C/c1cccc(C(F)(F)F)c1 | -22.9%
O=C(CCC(=O)N1CC2CCCN2c2ccccc21)NCc1ccccc1Cl (stereo unspecified) | -6.89%
CCc1nnc2c3ccccc3nc(N3CCN(c4ccc(C)cc4C)CC3)n12 | 2.29%
COc1ccc(Cn2c(C(=O)O)c(CNCc3cccc(OC)c3)c3ccc(C)cc32)cc1 | -106% (active)
Cc1cc(NC(=O)/C=C/C(=O)N(c2ccccc2C)C(C(=O)NC2CCCC2)c2ccc(F)cc2)no1 (stereo unspecified) | -73.5% (active)
Cc1nc(Nc2ccccc2F)c2nnn(Cc3ccccc3Cl)c2n1 | 33.3%
CCCOc1ccc(N2C(=O)CC(N(CCc3ccc(S(N)(=O)=O)cc3)C(C)=O)C2=O)cc1 (stereo unspecified) | 29.6%
COc1ccc(NC(=O)CSc2nc3ncccc3[nH]2)c(OC)c1 | 9.48%
COc1ccc(NC(=O)C[C@H]2C(=O)N(CCc3ccccc3)C[C@@H]2C)cc1 | 5.53%
COc1ccc(CNc2nc(-c3ccc(Cl)cc3)nn2S(=O)(=O)c2ccc(C)cc2)cc1 | 9.27%
CCc1ccc(NC(=O)CN2C(=O)C(c3ccccc3)=NC23CCCCCC3)cc1 | 16.1%
Cc1ccc(S(=O)(=O)Nc2ccccc2CNc2c(C)n(C)n(-c3ccccc3)c2=O)cc1 | -7.12%
O=C(CSc1nc2nccnc2c(=O)n1Cc1cccs1)Nc1ccccc1F | -31.3%
CCc1ccccc1NC(=O)c1cnn(-c2ccc(F)cc2)c1C1CCNCC1 | 2.44%
